# Laboratory results published in PubChem BioAssay AID602440 (Sanford-Burnham Center for Chemical Genomics, 2012).
# Screen size: about 360,000 compounds; about 2,300 (0.64%) were called active. For the sample, actives were picked, then their nearest neighbours and some compounds at random. A number with no mark means an inactive call. Rule as the data show it: active = inhibition mostly above about 40% (no sharp cut-off); inactive = mostly below about 27%.
# Molecular target: Sentrin-specific protease 8 (Homo sapiens) (UniProt Q96LD8)
# Sequence (Q96LD8 whole entry, looked up): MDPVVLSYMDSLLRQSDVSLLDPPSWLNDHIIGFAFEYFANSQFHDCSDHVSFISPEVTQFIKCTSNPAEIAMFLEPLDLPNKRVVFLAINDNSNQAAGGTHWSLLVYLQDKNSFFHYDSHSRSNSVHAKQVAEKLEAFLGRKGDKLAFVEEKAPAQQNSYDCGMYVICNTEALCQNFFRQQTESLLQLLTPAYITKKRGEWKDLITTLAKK
# Assay: human SENP8 protease inhibitors, primary screen, biochemical, fluorescence, Nedd8 protein substrate, uHTS (AID 602440)
# Conditions: recombinant SENP8, Nedd8 substrate fluorescence; at 20 µM; stronger effect = higher value
row,Structure (SMILES),inhibition
1,CCCN=C1NC(=O)C(CC(=O)NCCc2ccc(OC)c(OC)c2)S1 (centres undefined),16.5%
2,COC(=O)C1=C(C)N(C)C(=S)NC1c1cc(OC)ccc1OC (centres undefined),10%
3,Cc1ccc(NS(=O)(=O)c2ccc(N/N=C/c3ccccc3OCC(=O)O)c([N+](=O)[O-])c2)c(C)c1,49.7% (active)
4,COc1ccc(C(=O)Oc2ccc(-c3nnco3)cc2)cc1S(=O)(=O)N1CCOCC1,20.2%
5,CC1CCN(c2ccc3c(c2)S(=O)(=O)c2cc(C(=O)O)ccc2C3=O)CC1,-15.6%
6,CC(C)CN1CCC1(C)C(=O)Nc1ccc(OC(F)F)cc1 (centres undefined),5.2%
7,CCN(CC(=O)NC1CCS(=O)(=O)C1)S(=O)(=O)c1ccccc1 (centres undefined),3.6%
8,CN(C(=O)CN1C(=O)/C(=C/c2ccc(Cl)cc2)SC1=S)C1CCS(=O)(=O)C1 (centres undefined),23.9%
9,OC(c1ccccc1)C(CN1CCOCC1)c1ccccc1 (centres undefined),9.9%
10,Cn1c(=O)[nH]c(=O)c2c1nc(CN(Cc1ccccc1)Cc1ccccc1)n2CCN1CCOCC1,17.1%
11,CCOC(=O)N1CCC(Nc2c(NCCCN3CCN(c4ccc(OC)cc4)CC3)c(=O)c2=O)CC1,63.9% (active)
12,COc1ccc(/C=C2/C(=O)OCc3cc(OC)c(OC)cc32)c(OC)c1,20.7%
13,OC1CSc2nc3ccccc3n2C1 (centres undefined),9.1%
14,CN(CC(=O)Nc1ccc(F)cc1)C(=O)c1ccc(-c2ccc(Cl)cc2)o1,-23.1%
15,CCCC(O)(c1ccc(OC)cc1)C(CN(C)C)c1ccccc1 (centres undefined),10.7%
16,CN1/C(=c2/s/c(=C3/C(=O)N(c4ccccc4)NC3=Nc3ccccc3)n(C)c2=O)C(C)(C)c2ccccc21,54.8% (active)
17,Cn1c(N)c(C(=O)COC(=O)C23CC4CC(CC(C4)C2)C3)c(=O)n(C)c1=O,12%
18,CCn1cc(C(=O)N2CC(C)CC(C)C2)c(=O)c2cc(S(=O)(=O)N3CCCC3)ccc21 (centres undefined),11.3%
19,O=C(CNCc1ccc(Cl)cc1)Nc1cccc(C(=O)O)c1,23%
20,COC(=O)CCCC1=CC2=CC(=O)C(C)(OC(=O)c3cccs3)C(=O)C2=CN1CC(C)C (centres undefined),40.8% (active)
21,CC(=O)NC(CC(=O)O)c1ccc(F)cc1 (centres undefined),-2%
22,COc1ccc(C(=O)NC(=S)N2CCCCC2c2cccnc2)cc1OC (centres undefined),8.4%
23,O=C(CN1CCN(c2cccc(Cl)c2)CC1)Nc1ccc(S(=O)(=O)N2CCOCC2)cc1,15%
24,O=S(=O)(O)CCN1CCOCC1,24.3%
25,O=C(COC(=O)c1ccc(Br)o1)NC12CC3CC(CC(C3)C1)C2,10%

row,Structure (SMILES),inhibition
1,CCOC(=O)/C(=N\Nc1ccccc1[N+](=O)[O-])c1csc(Nc2ccccc2)n1,52.3% (active)
2,COc1ccccc1C(=O)NC(=S)Nc1ccc(N2CCOCC2)cc1,14.8%
3,COc1cccc(N(CC(=O)NCCSc2ccccn2)S(C)(=O)=O)c1,40.3% (active)
4,Nc1ccc2nc3c(=O)[nH]c(=S)[nH]c3nc2c1,46.9% (active)
5,O=C(OCC(=O)c1cccs1)c1ccc([N+](=O)[O-])o1,29.2%
6,CCCc1c(-c2ccccc2F)ncn1Cc1ccccc1OC,2.7%
7,Cc1cc(O)c(NC(=O)c2ccc(C)c([N+](=O)[O-])c2)cc1C,3.9%
8,Cc1ccc2c(Cl)c(C(=O)Nc3nn[nH]n3)sc2c1,-0.2%
9,CCOC(=O)C(=O)Nc1nc(-c2ccccc2)c(CC)s1,16.8%
10,CCOC(=O)N1CCN(C(=O)C[C@@H]2C[C@@]3(C(=O)OC)CC(C)(C)CC=C3N(Cc3ccco3)C2=O)CC1,26.3%
11,O=C(Nc1ccccc1C(F)(F)F)N1CCCC1c1cccnc1 (centres undefined),6.2%
12,CCc1nnc(NC(=O)CCN(c2ccc(C)cc2)S(=O)(=O)c2ccccc2)s1,14.8%
13,O=C(NCCCc1ccccc1)C1CCC(CNc2c(N3CCCCC3)c(=O)c2=O)CC1 (centres undefined),23.4%
14,CCOC(=O)N1CCC(Nc2c(NCCCN3CCN(CC)CC3)c(=O)c2=O)CC1,20.5%
15,O=C(NCCNc1ccccc1[N+](=O)[O-])c1ccccc1F,19.2%
16,COC(=O)c1nc2n(n1)C(c1ccc([N+](=O)[O-])cc1)C(C(=O)Nc1ccc(Cl)cc1)=C(C)N2 (centres undefined),18.3%
17,CCOC(=O)CNC(=O)/C=C/c1c(Cl)cccc1Cl,16.6%
18,CN(C)c1nc(N)nc(Cn2nnc(-c3ccc(C(F)(F)F)cc3)n2)n1,17.2%
19,CC(C)N(C(=O)[C@H]1C[C@H](CC(=O)NC(C)(C)C)C(=O)N2CCc3c([nH]c4ccc(Cl)cc34)[C@]12C)C(C)C,19%
20,O=C(CN(C(=O)c1csnn1)c1cccc(F)c1)NCc1ccc(F)cc1,8.3%
21,Cc1[nH]n(-c2ccccc2)c(=O)c1CCOC(=O)c1ccc(C(F)(F)F)cc1,15.4%
22,Cc1cc(C)c(/C=C2\C(=O)Nc3ccccc32)[nH]1,59.5% (active)
23,C/C=N/NC(=O)CCCC(=O)N/N=C/C,6.6%
24,CC(C)CC(=O)N=C1SC2CS(=O)(=O)CC2N1CCc1ccccc1 (centres undefined),42% (active)
25,Cc1ccccc1N1CCN(S(=O)(=O)c2ccc3ccccc3c2)CC1,12.3%

row,Structure (SMILES),inhibition
1,C=C(C)Cn1c(C)cc(C)c(S(=O)(=O)c2ccccc2C)c1=O,20.8%
2,CC(=O)c1ccc(OCC(=O)N(C)C2CCS(=O)(=O)C2)cc1 (centres undefined),18.3%
3,Nc1ccc2[nH]c(=S)sc2c1,-81.4%
4,O=C(c1c(F)cccc1Cl)N1CCN(S(=O)(=O)c2ccc3c(c2)OCCCO3)CC1,5.8%
5,COC(=O)c1ccc(C2C3=C(Nc4nnnn42)c2ccccc2OC3)cc1 (centres undefined),-273%
6,COc1ccc(NC(=O)N2CCCC(c3nc(-c4ccc(F)cc4)no3)C2)cc1 (centres undefined),9.6%
7,CN(CCc1ccccn1)C(=O)CCC1CCCN(Cc2ccccc2OC(F)F)C1 (centres undefined),29.2%
8,O=C(OCC(=O)N1CCN(c2ccccc2)CC1)c1ccc([N+](=O)[O-])s1,42.9% (active)
9,Cc1cc(C)cc(N(CC(=O)NC2CCCC2)C(=O)CCC(=O)Nc2nccs2)c1,10.9%
10,COC(=O)c1cc(NC2c3ccccc3C(=O)N2c2ccc(Cl)cn2)cc(C(=O)OC)c1 (centres undefined),-28%
11,CCc1ccc(-c2nnn(Cc3nc4ccccc4s3)n2)cc1,14%
12,CCc1cccc(C)c1NC(=O)COC(=O)CC1CCCC1,40.9% (active)
13,CC1(C(=O)Nc2cccc3c2CCCC3)CCN1C(=O)CCc1ccc(Cl)cc1Cl (centres undefined),10.4%
14,CN(c1ccc(C(=O)N2CCc3ccccc3C2)cc1)S(C)(=O)=O,43.9% (active)
15,COc1ccc(CN2CN(C(C)C)CSC2=S)cc1,6.1%
16,CC(C)C[C@H](NC(=O)N1CC(=O)Nc2ccccc21)C(=O)N[C@H](Cc1ccccc1)C(=O)O,28.1%
17,CCOC(=O)CNC(=O)N1c2ccccc2Sc2ccccc21,47.5% (active)
18,CN(C)S(=O)(=O)c1ccc(C(=O)NCC2(N3CCOCC3)CCCCC2)cc1,5.2%
19,CC1(C)CC(=O)C(N=Nc2ccc(S(=O)(=O)N3CCCCCC3)cc2)=C(O)C1,41% (active)
20,Nc1nnn(CC(=O)N/N=C/c2ccccc2)n1,-8.5%
21,COc1ccc(Br)cc1/C=N/Nc1ccc(S(=O)(=O)Nc2ccccc2C(=O)O)cc1[N+](=O)[O-],46.4% (active)
22,CCN(C(=O)CSc1ncnc2sccc12)c1c(N)n(Cc2ccccc2)c(=O)[nH]c1=O,-25%
23,Cc1ccc(C(=O)OC2CCCN(C)C2)cc1 (centres undefined),8.1%
24,CCOc1ccc(NCCC(=O)c2ccc3c(c2)OCO3)cc1,37.1% (active)
